From PubChem BioAssay (NCATS) come the findings set out here.

Unmarked numbers belong to inactive results. Inconclusive results are not listed. Calls of active or inactive are those of the source. Unless noted, calls come from the whole dose curve; as a rule, active = well fitted curve in either direction with a large enough effect (not every such curve was filed as active); inconclusive = small, poorly fitted or top-dose-only effect, or another doubt; inactive = flat fitted curve, though single readings scatter. A value given as a limit tells only on which side of the number the result lay.

Assay [1] has as its target Lysosomal acid glucosylceramidase (Homo sapiens) (UniProt P04062). Put plainly: Glucocerebrosidase-p2 (AID 348; in the data active = potency below about 10 µM; note: potency is the fitted concentration of half-maximal effect). Conditions: purified GBA, blue fluorogenic substrate, 40 min. The method, boiled down:
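Compounds titrated from 0.6 nM upwards against 0.2 nM enzyme in pH 5.9 citric acid/KH2PO4, taurocholate, tween-20; blue fluorogenic substrate 80 uM, 40 min room temperature, stopped and read Ex 365/Em 440 for AC50.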

Assay [2] is described as follows: AP1 Signaling Pathway (AID 357).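 Note: ME-180 reporter cells stimulated with EGF at its EC50 level; % is set by controls: 0 for no effect and ±100 for the full control effect.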 Conditions: ME-180 AP-1-bla reporter, EGF-induced, beta-lactamase ratio, 5 h; at 7.69 µM (top of the series) unless noted. The method, boiled down: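 In this screen, ME-180 cells in Opti-MEM with 0.5% dialyzed FBS received EC50 EGF and compound titrations for 5 h. AP-1 reporter beta-lactamase was detected via CCF4 ratio, giving AC50 for positive and negative modulators.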

The target of assay [3] is Cytochrome P450 1A2 (Homo sapiens) (UniProt P05177). In words: p450-cyp1a2 (AID 410; calls by dose curve; note: potency is the fitted concentration of half-maximal effect;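 for activity change, negative = inhibition: -100% = full effect of reference inhibitor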). Conditions: recombinant CYP1A2, luciferin-ME demethylation, luminescence; series mostly up to 11.4 µM. The gist of the method: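 Luminescent readout of luciferin formed from Luciferin-ME by human CYP1A2; data normalized against complete inhibition by 57 uM furafylline. Enzyme 20nM, substrate 100uM at Km, 100mM KPO4 buffer, 60 min reaction at room temperature.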
Sequence of Cytochrome P450 1A2 (Homo sapiens) (P05177 whole entry, looked up): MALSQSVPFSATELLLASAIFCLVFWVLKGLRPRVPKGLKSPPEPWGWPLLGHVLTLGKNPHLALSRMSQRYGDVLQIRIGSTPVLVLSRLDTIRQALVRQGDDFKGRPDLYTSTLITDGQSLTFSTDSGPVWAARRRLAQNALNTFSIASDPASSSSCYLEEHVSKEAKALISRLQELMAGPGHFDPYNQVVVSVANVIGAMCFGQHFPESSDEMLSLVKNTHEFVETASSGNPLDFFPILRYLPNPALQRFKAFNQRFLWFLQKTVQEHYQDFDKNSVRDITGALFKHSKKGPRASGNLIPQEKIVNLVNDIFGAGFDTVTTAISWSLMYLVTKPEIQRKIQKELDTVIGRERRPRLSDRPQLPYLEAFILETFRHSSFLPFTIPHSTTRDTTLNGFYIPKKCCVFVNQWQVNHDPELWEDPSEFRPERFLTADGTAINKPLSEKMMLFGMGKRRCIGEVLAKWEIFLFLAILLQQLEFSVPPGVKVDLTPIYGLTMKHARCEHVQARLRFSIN

A short description of assay [4]: NFAT Signaling Pathway (AID 444).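 Note: carbachol stimulus at about its EC50 of 1 µM final; % is set by controls: 0 for no effect and ±100 for the full control effect.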 Conditions: Jurkat NFAT-bla M1, carbachol, beta-lactamase ratio, 5 h; at 7.69 µM (top of the series) unless noted. The method, boiled down:
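Jurkat cells carrying an NFAT-driven β-lactamase reporter and co-transfected muscarinic M1 receptor were treated with compound plus carbachol (1 uM final, an EC50 level) for 5 h at 37 °C. CCF4 loading followed for 1 h at RT; 460/530 nm ratio gave %activity.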

Assay [5] is described as follows: Stat Signaling Pathway (AID 446).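 Note: ME-180 cervical cancer cells given 40 pM IL-6 alongside compound; SIE-controlled beta-lactamase reporter measured as 460/530 nm FRET emission ratio; % is set by controls: 0 for no effect and ±100 for the full control effect.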 Conditions: ME-180 (cervical carcinoma) SIE beta-lactamase reporter, IL-6 stimulated, 5 h; at 7.69 µM (top of the series) unless noted. The method, boiled down:
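ME-180 SIE-bla cells; overnight plating; cpd + IL-6 40 pM, 5 h, 37 C; LiveBLAzer 2.5 h RT; 460/530 nm emission ratio. Normalized to 300 pM IL-6 and 125 nM JAK inhibitor controls.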

Assay [6] deals with Glucocorticoid receptor (Homo sapiens) (UniProt P04150). In words: GR-GFP Redistribution (AID 450;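 active = compounds whose dose series gives a full or clear partial fitted curve of increased nuclear translocation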; note: potency is the fitted concentration of half-maximal effect). Conditions: U2OS GR-GFP nuclear translocation, laser cytometry, 2 h.
Sequence of Glucocorticoid receptor (Homo sapiens) (P04150 whole entry, looked up): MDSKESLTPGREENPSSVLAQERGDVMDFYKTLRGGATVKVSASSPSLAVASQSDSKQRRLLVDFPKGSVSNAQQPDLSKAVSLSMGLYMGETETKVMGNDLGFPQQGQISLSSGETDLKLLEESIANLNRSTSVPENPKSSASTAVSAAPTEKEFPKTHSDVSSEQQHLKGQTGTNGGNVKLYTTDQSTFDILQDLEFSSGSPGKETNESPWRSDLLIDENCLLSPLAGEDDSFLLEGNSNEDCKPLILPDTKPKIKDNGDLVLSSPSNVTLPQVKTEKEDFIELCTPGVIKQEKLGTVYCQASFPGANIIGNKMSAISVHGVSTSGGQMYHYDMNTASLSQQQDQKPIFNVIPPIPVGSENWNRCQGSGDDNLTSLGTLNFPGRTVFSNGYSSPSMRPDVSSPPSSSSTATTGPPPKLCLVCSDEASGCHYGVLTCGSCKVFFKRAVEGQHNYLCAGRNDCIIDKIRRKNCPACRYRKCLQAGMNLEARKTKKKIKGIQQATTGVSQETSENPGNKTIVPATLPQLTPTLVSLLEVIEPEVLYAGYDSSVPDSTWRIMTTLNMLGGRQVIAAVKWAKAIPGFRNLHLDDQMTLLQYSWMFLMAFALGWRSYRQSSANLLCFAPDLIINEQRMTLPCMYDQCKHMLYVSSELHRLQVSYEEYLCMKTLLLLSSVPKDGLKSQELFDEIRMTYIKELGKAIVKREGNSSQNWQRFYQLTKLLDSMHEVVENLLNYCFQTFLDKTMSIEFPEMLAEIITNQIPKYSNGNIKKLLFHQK
The target is the same in assay [7]. In words: GR-EFC Redistribution (AID 451; calls by dose curve; note: potency is the fitted concentration of half-maximal effect). Conditions: CHO-K1 GR-EFC translocation, beta-gal luminescence, 2 h. The gist of the method:
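CHO-K1 cells stably expressing nuclear-localized β-gal enzyme acceptor and GR fused C-terminally to the enzyme donor fragment; ligand-driven nuclear translocation restores β-gal by complementation. Compounds titrated up to 46 uM final, 2 h at 37 °C; luminescence read.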

Assay [8] concerns the target Mitogen-activated protein kinase 10 (Mus musculus) (UniProt Q61831). Put plainly: JNK3 AlphaScreen Assay (AID 530).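 Note: kinase came from lysate of stimulated human HepG2 cells; signal reports phosphorylation of biotinylated GST-cJun 1-79 at Ser73 with 10 µM ATP; % is set by controls: 0 for no effect and ±100 for the full control effect.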 Conditions: JNK3 lysate, c-Jun phosphorylation; series mostly up to 11.4 µM. The gist of the method: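 Inhibitors reduce antibody binding to phosphorylated biotin-cJun, lowering AlphaScreen luminescence. Lysates from HepG2 cells pre-activated by IL-1beta plus TNF-alpha supplied JNK3; compounds were titrated.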

The target in assay [9] is 3',5'-cyclic-AMP phosphodiesterase 4B (Homo sapiens) (UniProt Q07343). Put plainly: qHTS Assay for Inhibitors of PDE-IV (AID 607; active = well fitted activation curve with a large enough effect in the main read-out, with a control signal flat, not every such curve was filed as active; note: % of control where 0% means no effect). Conditions: HEK293 ACTOne CNG channel cells, membrane potential fluorescence; series mostly up to 22.9 µM. The gist of the method:
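ACTOne HEK293 cells carry a modified cAMP-gated CNG channel and express endogenous PDE4; plated 1000 cells/well, compounds up to 22.9 uM final. Membrane-potential dye fluorescence (ex 535/em 590) was read; parental cells received 10 uM forskolin + 100 uM RO 20-1724.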
For orientation: qHTS replaces the single test concentration by a dilution series.

In assay [10] the target is Cytochrome P450 2D6 (Homo sapiens) (UniProt P10635). In words: qHTS Assay for Inhibitors and Substrates of Cytochrome P450 2D6 (AID 891; active = well fitted inhibition curve with a large enough effect; note: nearly all actives have a fitted effect of over 60% in size; note: potency is the fitted concentration of half-maximal effect). Conditions: recombinant CYP2D6, luciferin-ME EGE luminescence; series mostly up to 11.4 µM. The method, boiled down: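 Human CYP2D6 (5 nM) with 30 uM Luciferin-ME EGE (at Km) in 100 mM KPO4, compound preincubated 10 min, then NADPH regeneration system for 60 min at room temperature. Luciferin read by luminescence; normalized to 1.43 uM quinidine.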
Sequence of Cytochrome P450 2D6 (Homo sapiens) (P10635 whole entry, looked up): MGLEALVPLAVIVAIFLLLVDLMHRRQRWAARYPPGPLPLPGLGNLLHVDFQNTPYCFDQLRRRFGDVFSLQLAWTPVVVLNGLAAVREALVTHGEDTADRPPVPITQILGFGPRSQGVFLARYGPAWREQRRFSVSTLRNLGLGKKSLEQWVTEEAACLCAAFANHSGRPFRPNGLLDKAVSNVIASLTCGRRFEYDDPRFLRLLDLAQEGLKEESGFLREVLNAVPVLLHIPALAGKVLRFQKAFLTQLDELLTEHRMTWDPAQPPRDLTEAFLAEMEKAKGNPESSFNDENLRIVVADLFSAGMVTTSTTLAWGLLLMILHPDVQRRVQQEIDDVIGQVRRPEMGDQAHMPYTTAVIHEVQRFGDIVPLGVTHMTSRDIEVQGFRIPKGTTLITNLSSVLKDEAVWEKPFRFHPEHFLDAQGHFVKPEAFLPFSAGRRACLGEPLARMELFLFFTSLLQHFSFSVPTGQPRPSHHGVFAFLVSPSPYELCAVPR

Assay [11] addresses Cytochrome P450 2C19 (Homo sapiens) (UniProt P33261). In words: qHTS Assay for Inhibitors and Substrates of Cytochrome P450 2C19 (AID 899; active = well fitted inhibition curve with a large enough effect; note: nearly all actives have a fitted effect of over 60% in size; note: potency is the fitted concentration of half-maximal effect). Conditions: recombinant CYP2C19, luciferin-H EGE luminescence; series mostly up to 11.4 µM. The method, boiled down: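 Human CYP2C19 (5nM) with Luciferin-H EGE at 10uM (its KM) in 50mM KPO4 was preincubated with compound for 10 min at 37C. NADPH regeneration started a 60 min 37C reaction. Luciferin was read by luminescence, normalized to 57uM ketoconazole.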

Sequence of 3',5'-cyclic-AMP phosphodiesterase 4B (Homo sapiens) (Q07343 whole entry, looked up): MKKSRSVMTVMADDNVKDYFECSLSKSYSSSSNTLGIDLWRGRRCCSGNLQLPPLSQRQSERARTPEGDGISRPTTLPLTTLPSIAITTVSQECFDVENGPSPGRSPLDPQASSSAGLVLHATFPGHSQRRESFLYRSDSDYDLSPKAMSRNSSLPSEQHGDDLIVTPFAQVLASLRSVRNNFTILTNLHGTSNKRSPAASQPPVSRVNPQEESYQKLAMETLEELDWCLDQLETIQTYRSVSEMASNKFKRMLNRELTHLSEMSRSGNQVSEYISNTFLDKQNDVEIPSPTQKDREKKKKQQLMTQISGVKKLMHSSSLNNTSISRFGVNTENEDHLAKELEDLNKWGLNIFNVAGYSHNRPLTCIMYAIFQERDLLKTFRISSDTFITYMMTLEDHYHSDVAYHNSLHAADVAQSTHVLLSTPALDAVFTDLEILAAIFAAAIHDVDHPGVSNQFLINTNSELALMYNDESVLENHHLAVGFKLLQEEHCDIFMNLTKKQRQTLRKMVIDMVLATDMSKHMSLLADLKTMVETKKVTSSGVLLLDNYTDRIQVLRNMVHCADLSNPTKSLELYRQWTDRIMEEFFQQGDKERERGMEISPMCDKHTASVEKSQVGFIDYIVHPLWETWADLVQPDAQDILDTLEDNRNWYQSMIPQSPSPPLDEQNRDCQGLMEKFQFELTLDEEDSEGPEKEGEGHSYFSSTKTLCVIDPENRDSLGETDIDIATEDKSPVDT
Sequence of Lysosomal acid glucosylceramidase (Homo sapiens) (P04062 whole entry, looked up): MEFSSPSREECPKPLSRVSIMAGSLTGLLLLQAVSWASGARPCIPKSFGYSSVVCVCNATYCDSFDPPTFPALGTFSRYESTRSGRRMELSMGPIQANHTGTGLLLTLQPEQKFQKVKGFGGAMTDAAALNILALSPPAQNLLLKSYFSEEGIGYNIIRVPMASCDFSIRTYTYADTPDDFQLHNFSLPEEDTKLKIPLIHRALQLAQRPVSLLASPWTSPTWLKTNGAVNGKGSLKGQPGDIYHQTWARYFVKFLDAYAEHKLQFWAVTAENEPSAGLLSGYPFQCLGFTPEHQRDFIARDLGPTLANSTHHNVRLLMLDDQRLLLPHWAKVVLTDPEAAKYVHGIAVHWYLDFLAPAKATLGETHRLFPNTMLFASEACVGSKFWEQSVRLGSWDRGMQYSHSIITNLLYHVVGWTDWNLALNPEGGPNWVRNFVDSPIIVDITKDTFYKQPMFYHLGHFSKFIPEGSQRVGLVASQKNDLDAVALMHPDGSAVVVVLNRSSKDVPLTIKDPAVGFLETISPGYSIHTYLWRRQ
Sequence of Cytochrome P450 2C19 (Homo sapiens) (P33261 whole entry, looked up): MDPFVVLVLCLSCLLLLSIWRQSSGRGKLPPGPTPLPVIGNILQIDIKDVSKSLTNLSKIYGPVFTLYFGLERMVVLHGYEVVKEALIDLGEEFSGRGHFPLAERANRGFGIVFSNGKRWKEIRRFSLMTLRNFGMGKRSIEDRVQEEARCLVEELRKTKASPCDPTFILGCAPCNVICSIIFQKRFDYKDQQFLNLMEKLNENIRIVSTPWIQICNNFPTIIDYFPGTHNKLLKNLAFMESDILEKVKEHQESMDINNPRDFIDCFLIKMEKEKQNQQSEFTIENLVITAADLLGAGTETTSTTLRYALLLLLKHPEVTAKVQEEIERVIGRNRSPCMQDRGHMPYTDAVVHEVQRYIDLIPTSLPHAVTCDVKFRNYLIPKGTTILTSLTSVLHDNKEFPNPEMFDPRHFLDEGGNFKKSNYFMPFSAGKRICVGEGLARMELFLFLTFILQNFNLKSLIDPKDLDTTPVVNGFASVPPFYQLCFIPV

Regarding `O=C(O)[C@@H](c1ccccc1)[C@@H](C(=O)O)c1ccccc1`, the Potency in [1] is over 11.4 µM; in assay [6], over 46 µM; in [7], over 9.22 µM. In addition, the activity change, negative = inhibition in assay [2] was 3.89%; in assay [3] it was -12% [at 2.29 µM]; in [4], 6.48%. For the same molecule, the activity, negative = inhibition in assay [5] was -0.514%. Also, the Potency entry in assay [8], in [9] and in assay [10] was “inactive” throughout.
`CN(Cc1cc(Cl)cc(Cl)c1O)Cc1c(O)ccc2ccccc12`: the Potency was over 11.4 µM in assay [1]; 0.631 µM (active) in assay [3]; over 46 µM in [6]; over 9.22 µM in assay [7]; 1.26 µM (active) in [10]; 1.26 µM (active) in [11]. Moreover, the activity change, negative = inhibition in assay [2] is -8.51%; in assay [4] it was -4.41%. In addition, the activity, negative = inhibition in assay [5] is -1.99%. The Potency result in assay [8] and in assay [9] was “inactive” each time.
On to `Clc1nc(NCCc2ccccc2)c2ncn(-c3ccccc3)c2n1`, for which the Potency was over 11.4 µM in [1]; 0.501 µM (active) in assay [3]; over 46 µM in assay [6]; over 9.22 µM in [7]; 0.501 µM (active) in assay [11]. In addition, the activity change, negative = inhibition in assay [2] was -9.15%; in assay [4], -0.663%. Further, the activity, negative = inhibition in assay [5] was -22.9%. Also, the Potency result in assay [8] and in [9] was “inactive” each time.
With `O=C(O)C1CC2(C1)CC(C(=O)O)C2` (stereo unspecified), the Potency in [1] is over 11.4 µM; in [6], over 46 µM; in assay [7], over 9.22 µM. Further, the figures for the activity change, negative = inhibition in assay [2], in [3] and in [4] were 1.62%, -6.3% [at 2.29 µM] and 10.7%, respectively. In assay [5], the activity, negative = inhibition is 12.7%. For the same molecule, the Potency entry in assay [8], in assay [9] and in assay [11] was “inactive” throughout.
As for `CN(C)CCN(c1ccccn1)c1ccccn1`, the figures for the Potency in assay [1], in assay [6] and in [7] were over 11.4 µM, over 46 µM and over 9.22 µM, respectively. Moreover, the activity change, negative = inhibition in assay [2] was 11.2%; in [4] it was 7.47%. Further, the Potency result in assay [3], in [8], in assay [9] and in assay [11] was “inactive” throughout. In assay [5], the activity, negative = inhibition is 11.4%.
On to `O=C(O)c1ccc(S(=O)(=O)N=Nc2c(O)[nH]c3ccccc23)cc1`, for which the Potency in [1] is over 11.4 µM; in assay [6], over 46 µM; in assay [7], over 9.22 µM. For the same molecule, the activity change, negative = inhibition in assay [2] is -0.32%; in [4], 4.27%. The Potency result in assay [3], in assay [8], in [9] and in assay [11] was “inactive” in each case. Also, in assay [5], the activity, negative = inhibition is 21.1%.
For the molecule `N=c1ccn2c(n1)O[C@H]1[C@@H](OP(=O)(O)O)[C@H](CO)O[C@H]12`, the Potency in [1] was over 11.4 µM; in assay [6] it was over 46 µM; in assay [7], over 9.22 µM. The results for the activity change, negative = inhibition in [2], in assay [3] and in [4] were 1.47%, -3.1% [at 2.29 µM] and 19.9%, respectively. For the same molecule, the activity, negative = inhibition in assay [5] is -1.19%. The Potency entry in [8], in [9] and in assay [11] was “inactive” throughout.
